High-throughput results as filed in PubChem BioAssay.
An excerpt weighted towards active compounds, which were near 3.9% of everything screened.
HT1080-NT tox: qHTS for induction of synthetic lethality in tumor cells producing 2HG: qHTS for the HT-1080-NT fibrosarcoma cell line | HT-1080-NT fibrosarcoma viability, CellTiter-Glo ATP luminescence, 48 h | Potency, µM (doses to about 46.1 µM), for inactives: at the highest dose activity, negative = less viability, hits mostly cytotoxic | hit rate 1.6% among 360,000;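 note: NT is the 2HG producing partner of a matched IDH1 knockdown line; 0% = DMSO-treated cells and -100% = media-only wells without cells; nearly all actives have a fitted effect of over 55% in size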
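A 48-hour cytotoxicity screen used HT-1080-NT cells plated 2 hours before compound delivery. ATP-based CellTiter-Glo luminescence measured viability, normalized to DMSO and no-cell controls.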
ATXN2 expr inh: Primary qHTS for Inhibitors of ATXN expression; AID 1745845, 2022; hit rate 0.72% among 360,000; HEK-293 ATXN2-luciferase reporter, luminescence, 24 h; Potency, µM (doses to about 57 µM), inactives show top-dose activity change, negative = inhibition, hits mostly inhibitors; note: % is set by controls: 0 for no effect and ±100 for the full control effect; nearly all actives have a fitted effect of over 55% in size
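qHTS (up to 57 uM final) was run with 24 h compound exposure of reporter cells at 37 °C. Each well was multiplexed: SteadyGlo luminescence measured ATXN2-luciferase expression after a fluorogenic Gly-Phe-AFC viability readout (25 uM final).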
ATXN viability: Viability Counterscreen for Primary qHTS for Inhibitors of ATXN expression; Potency, µM (highest dose often 56.7 µM), actives largely listed as cytotoxic; hit rate 0.49% among 400,000; S2 cells (HEK-293 line with an ATXN2-luciferase reporter) viability, CellTiter-Fluor protease fluorescence, 24 h; note: nearly all actives have a fitted effect of over 40% in size
HepG2 tox-1: qHTS for Inhibitors of TGF-b: Cytotox Counterscreen; hit rate 0.76% among 410,000; HepG2 CAGA-GFP viability, ATP luminescence, 18 h; Potency, µM (titrated, usually from 46.1 µM), for the others: top-dose activity change, negative = cytotoxicity, usual class: cytotoxic
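CellTiter-Glo luminescence gave cytotoxicity after 18 hours at 37 degrees C. The cells were HepG2 CAGA-GFP in 1% FBS DMEM, stimulated with 500 pg/mL TGF-beta after compound addition. %Activity was normalised to no-cell wells (complete cell-killing) and DMSO (no toxicity), and curves were fitted and classified.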
HT1080 IDH1KD tx: qHTS for induction of synthetic lethality in tumor cells producing 2HG: qHTS for the HT-1080-IDH1KD cell line | hit rate 2% among 360,000 | HT-1080 IDH1 knockdown viability, ATP luminescence, 48 h | Potency, µM (series often up to 46.1 µM), for the others: at the top dose activity, negative = toxicity, usual class: cytotoxic | AID 686971, 2013;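 note: 0% = DMSO wells and -100% = cell-free medium wells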
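IDH1KD HT-1080 cells, 750/well, RPMI + 5% FBS; compound pinned after 2 h settling; 48 h, 37 °C; CellTiter-Glo luminescence; % activity normalised to DMSO and no-cell wells; curves fitted, classed by r2 and efficacy.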
TGFb SMAD3 inh: qHTS for Inhibitors of TGF-b. HepG2 CAGA-GFP TGF-b/SMAD3 reporter, GFP fluorescence, 18 h; TGF-beta stimulated, 500 pg/mL final. hit rate 1.2% among 410,000. Potency, µM (highest dose often 46.1 µM), inactives show at the highest dose activity, negative = inhibition, usual class: inhibitors; note: % is set by controls: 0 for no effect and ±100 for the full control effect; nearly all actives have a fitted effect of over 65% in size
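Read-out: total well GFP (ex488/em500-530) summed from mean per-cell fluorescence. Cells: HEPG2 CAGA-GFP, 1% FBS DMEM, 18 h at 37 degrees C with 500 pg/mL final TGF-beta. Unstimulated wells served as the full-inhibition control; stimulated DMSO wells = 0%.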
TGFb confirm: qHTS for Inhibitors of TGF-b: Confirmation of Cherry Picks; shares compounds with TGFb SMAD3 inh; Potency, µM (top dose mostly 46.1 µM), for the others: at the highest dose activity, negative = inhibition, most hits filed as inhibitors; hit rate 63% among 1,600; AID 720534, 2013; HepG2 CAGA-GFP TGF-b reporter, GFP fluorescence, 18 h; cells stimulated with TGF-beta, 500 pg/mL; note: % is set by controls: 0 for no effect and ±100 for the full control effect; nearly all actives have a fitted effect of over 65% in size
HepG2 tox-2: qHTS for Inhibitors of TGF-b: Cytotox Counterscreen for Cherry Picks; shares compounds with TGFb SMAD3 inh; HepG2 CAGA-GFP viability, ATP luminescence, 18 h; cells stimulated with TGF-beta, 500 pg/mL; Potency, µM (titrated, usually from 46.1 µM), without a hit: at the highest dose activity, negative = cytotoxicity, hits mostly inhibitors; hit rate 27% among 1,600; AID 720535, 2013; note: % is set by controls: 0 for no effect and ±100 for the full control effect; nearly all actives have a fitted effect of over 70% in size
CCL64 TGFb inh: qHTS for Inhibitors of TGF-b: CCL64 Cells Orthogonal Assay for Cherry Picks. shares compounds with TGFb SMAD3 inh. CCL64 CAGA-GFP reporter, TGF-b stimulated, GFP fluorescence, 18 h. Potency, µM (titrated, usually from 46.1 µM), without a hit: top-dose activity, negative = inhibition, hits mostly inhibitors. hit rate 41% among 1,600; note: nearly all actives have a fitted effect of over 65% in size
TGFb COP inh: qHTS for Inhibitors of TGF-b: Hit Validation in HepG2 Cells using COP promoter | shares compounds with TGFb SMAD3 inh | HepG2 COP-GFP TGF-b reporter, GFP fluorescence, 18 h; cells stimulated by added recombinant TGF-beta | Potency, µM (doses to about 46.1 µM), without a hit: at the top dose activity, negative = inhibition, usual class: inhibitors | hit rate 3% among 1,600 | AID 720537, 2013; note: nearly all actives have a fitted effect of over 70% in size
Numbers without * were called inactive; i = inactive; ? = inconclusive; . = no result given; [ ] = another dose, or the depositor's remark. Calls come from the whole dose curve; as a rule, active = well fitted curve in the direction sought with a large enough effect; inconclusive = small, poorly fitted or top-dose-only effect, or another doubt; inactive = no such curve, though single readings can be large; an effect the other way counts as inactive or inconclusive. Potency is the fitted concentration of half-maximal effect.

SMILES | HT1080-NT tox | ATXN2 expr inh | ATXN viability | HepG2 tox-1 | HT1080 IDH1KD tx | TGFb SMAD3 inh | TGFb confirm | HepG2 tox-2 | CCL64 TGFb inh | TGFb COP inh
C=C1CC2C3CCC4=CC(=O)C=C[C@]4(C)[C@@]3(F)[C@@H](O)C[C@]2(C)[C@@]1(O)C(=O)COC(C)=O (stereo partly specified) | . | . | i | . | . | . | . | . | . | .
Cc1nnc(C)n1/N=C/c1ccc(O)cc1 | 5% | 5% | i | 4% | 6% | 14% | . | . | . | .
CCCCCn1c(NC(=O)c2ccco2)c(S(=O)(=O)c2ccc(C)cc2)c2nc3ccccc3nc21 | ? | -19% | i | -48% | ? | ? | . | . | . | .
COCCOC(=O)c1[nH]c2c(c1C)C(=O)CC(c1ccccc1)C2 (stereo unspecified) | 1.6µM* | 8% | ? | 5% | 1.3µM* | 10µM* | 7.3µM* | -7% | 6.5µM* | -19%
Cc1ccc(SCc2nc(-c3ccc(C(=O)NCc4ccccc4Cl)cc3)oc2C)cc1 | . | 1% | i | -16% | . | 0% | . | . | . | .
CCCS(=O)(=O)NCc1c(C)ncc2c1CCN(C(=O)/C=C/c1ccc(F)cc1F)C2 | . | . | i | . | . | . | . | . | . | .
COc1ccc(N2Cc3ccccc3C2=O)cc1 | ? | -3% | ? | -69% | ? | -8% | . | . | . | .
Nc1cc2nn(-c3ccccc3)nc2cc1Cl | -5% | 63%[11.3 µM] | i | -45% | 1% | 2.2µM* | 3.3µM* | 1.8µM* | 16% | 69%
O=C(Nc1cccc(Cl)c1)Nc1nnc(-c2ccncc2)s1 | ? | ? | . | -45% | 10µM* | 7.9µM* | 10µM* | ? | 6.5µM* | 64%
Cc1ccc(NC(=O)/C=C/c2ccc([N+](=O)[O-])s2)c(C)c1 | 2.6µM* | 8.9µM* | ? | 7.9µM* | 2.3µM* | 5µM* | ? | 10µM* | 4.1µM* | 26%
O=C(CN1C2CCCC1CC(NC(=O)C1CCCCC1)C2)Nc1ccccc1C(F)(F)F (stereo unspecified) | -28% | ? | ? | -13% | ? | ? | 18µM* | ? | ? | -3%
